Consider seven compounds from the supplement of paper PMC9794691.

Structures are written as SMILES.

For experiment [1], the system named is H1975. Description: area under confluence curve of compound monotherapy; compare to DMSO control AUC of the same experiment (AUC (confluence x time, arbitrary)). Put shortly:
(§1)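 Adenocarcinoma lines were grown in RPMI 1640 with 10% FBS at 37 °C and 5% CO2, seeded at 20,000–30,000 cells/well in 48-well plates, and treated the next day with test compound alone at one dose: 1 uM or the highest dose giving <50% parental inhibition. Every 3–4 days the wells were washed with PBS and the drug was refreshed, and medium was drug-free from the DTP stage (10–21 days). IncuCyte tracked confluence until wells given only an EGFR inhibitor regrew. Area under the confluence curve was calculated in Prism, taking the median of triplicates where run, and set beside the vehicle value from the same experiment.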

The test system of experiment [2] is HCC2279. Described as above. In a few lines: as §1
The subject of experiment [3] is HCC2935. The experiment is described as above. In a few lines:
as §1

Experiment [4] relates to HCC4006. The experiment is described as above. In a few lines: as §1
The test system of experiment [5] is HCC827. The experiment is described as above. Put shortly:
as §1

Experiment [6] relates to II-18. Described as above. In a few lines: as §1
For experiment [7], the system named is H1975. Description: area under confluence curve of osimertinib + compound combination regimen (DTP regrowth); compare to osimertinib-only DTP control AUC of the same experiment (AUC (confluence x time, arbitrary)). In a few lines:
(§2)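 EGFR-mutant NSCLC lines went into 48-well plates at 20,000–30,000 cells/well in RPMI 1640 with 10% FBS and were kept at 37 °C, 5% CO2. Cells got either the EGFR inhibitor plus a fixed-dose test compound from the start through the persister stage (10–21 days) and then drug-free medium, or the inhibitor alone followed by the test compound. Medium was changed every 3–4 days until wells given only the inhibitor regrew to confluence. The endpoint was the area under the IncuCyte confluence–time curve, calculated in Prism and reported as the median of triplicates where available.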

The subject of experiment [8] is HCC2279. The description is as above. Put shortly:
as §2

Experiment [9] concerns HCC2935. Described as above. Put shortly: as §2
The subject of experiment [10] is HCC4006. Described as above. Put shortly:
as §2

The test system of experiment [11] is HCC827. The experiment is described as above. In a few lines:
as §2

Experiment [12] has as its system II-18. Described as above. Put shortly: as §2
[13] abbreviates: 300 nM, DMSO control AUC in same experiment: 11459.

`NC1(C(=O)N[C@@H](CCO)c2ccc(Cl)cc2)CCN(c2nc[nH]c3nccc2-3)CC1` [Capivasertib]: the “area under confluence curve” value is 22500 with H1975 [1] (300 nM, DMSO control AUC in same experiment: 26010); 28500 in the experiment on HCC2279 [2] (300 nM, DMSO control AUC in same experiment: 29252); 6510 with HCC2935 [3] (setting [13]); 16700 with HCC4006 [4] (300 nM, DMSO control AUC in same experiment: 16794); 28500 in the experiment with HCC827 [5] (300 nM, DMSO control AUC in same experiment: 27404); 11600 with II-18 [6] (300 nM, DMSO control AUC in same experiment: 13556).
With `O=C(NC[C@H](O)CN1CCc2ccccc2C1)c1ccnc(NC2CCC2)c1`, the “area under confluence curve” value was determined as 20400 with H1975 [1] (300 nM, DMSO control AUC in same experiment: 20657); 25900 in the experiment with HCC2279 [2] (300 nM, DMSO control AUC in same experiment: 40085); 16200 in the experiment on HCC2935 [3] (300 nM, DMSO control AUC in same experiment: 15413); 8430 with HCC4006 [4] (300 nM, DMSO control AUC in same experiment: 10921); 45500 with HCC827 [5] (300 nM, DMSO control AUC in same experiment: 43928); 8360 with II-18 [6] (300 nM, DMSO control AUC in same experiment: 7080).
For `O=C(c1cc(Cc2n[nH]c(=O)c3ccccc23)ccc1F)N1CCN(C(=O)C2CC2)CC1` [Olaparib] + C=CC(=O)Nc1cc(Nc2nccc(-c3cn(C)c4ccccc34)n2)c(OC)cc1N(C)CCN(C)C [osimertinib], the “area under confluence curve” value in the experiment on H1975 [7] (test compound dose 1000 nM, dosing schedule: sequential, osimertinib-only DTP control AUC in same experiment: 22968, DMSO control AUC in same experiment: 15857) was found to be 19500; in the experiment on H1975 [7] (test compound dose 1000 nM, dosing schedule: upfront, osimertinib-only DTP control AUC in same experiment: 27164, DMSO control AUC in same experiment: 15857), 21000; in the experiment with HCC2279 [8] (test compound dose 1000 nM, dosing schedule: sequential, osimertinib-only DTP control AUC in same experiment: 26096, DMSO control AUC in same experiment: 14404), 23100; with HCC2279 [8] (test compound dose 1000 nM, dosing schedule: upfront, osimertinib-only DTP control AUC in same experiment: 33120, DMSO control AUC in same experiment: 14404), 29800; in the experiment on HCC2935 [9] (test compound dose 1000 nM, dosing schedule: sequential, osimertinib-only DTP control AUC in same experiment: 22314, DMSO control AUC in same experiment: 19215), 20700; in the experiment with HCC2935 [9] (test compound dose 1000 nM, dosing schedule: upfront, osimertinib-only DTP control AUC in same experiment: 29846, DMSO control AUC in same experiment: 19215) it was 26000. The “area under confluence curve” value in the experiment on HCC4006 [10] (test compound dose 1000 nM, dosing schedule: sequential, osimertinib-only DTP control AUC in same experiment: 12791, DMSO control AUC in same experiment: 18415) was determined as 11700; in the experiment with HCC4006 [10] (test compound dose 1000 nM, dosing schedule: upfront, osimertinib-only DTP control AUC in same experiment: 17269, DMSO control AUC in same experiment: 18415) it was 18000; in the experiment with HCC827 [11] (test compound dose 1000 nM, dosing schedule: sequential, osimertinib-only DTP control AUC in same experiment: 15330, DMSO control AUC in same experiment: 21320), 12400; in the experiment with HCC827 [11] (test compound dose 1000 nM, dosing schedule: upfront, osimertinib-only DTP control AUC in same experiment: 20798, DMSO control AUC in same experiment: 21320), 23700; in the experiment with II-18 [12] (test compound dose 1000 nM, dosing schedule: sequential, osimertinib-only DTP control AUC in same experiment: 8624, DMSO control AUC in same experiment: 11834) it was 9480; in the experiment on II-18 [12] (test compound dose 1000 nM, dosing schedule: upfront, osimertinib-only DTP control AUC in same experiment: 10856, DMSO control AUC in same experiment: 11834), 9420.
Consider `NC1(C(=O)N[C@@H](CCO)c2ccc(Cl)cc2)CCN(c2nc[nH]c3nccc2-3)CC1` [Capivasertib] + C=CC(=O)Nc1cc(Nc2nccc(-c3cn(C)c4ccccc34)n2)c(OC)cc1N(C)CCN(C)C [osimertinib], for which the “area under confluence curve” value in the experiment with H1975 [7] (test compound dose 300 nM, dosing schedule: sequential, osimertinib-only DTP control AUC in same experiment: 9919, DMSO control AUC in same experiment: 26010) stood at 1840; in the experiment on H1975 [7] (test compound dose 300 nM, dosing schedule: upfront, osimertinib-only DTP control AUC in same experiment: 15327, DMSO control AUC in same experiment: 26010) it was 3990; with HCC2279 [8] (test compound dose 300 nM, dosing schedule: sequential, osimertinib-only DTP control AUC in same experiment: 20224, DMSO control AUC in same experiment: 29252), 13700; with HCC2279 [8] (test compound dose 300 nM, dosing schedule: upfront, osimertinib-only DTP control AUC in same experiment: 43517, DMSO control AUC in same experiment: 29252) it was 38900; in the experiment on HCC2935 [9] (test compound dose 300 nM, dosing schedule: sequential, osimertinib-only DTP control AUC in same experiment: 9121, DMSO control AUC in same experiment: 11459), 5940; in the experiment on HCC2935 [9] (test compound dose 300 nM, dosing schedule: upfront, osimertinib-only DTP control AUC in same experiment: 12748, DMSO control AUC in same experiment: 11459), 10300. Also, the “area under confluence curve” value was determined as 17000 in the experiment with HCC4006 [10] (test compound dose 300 nM, dosing schedule: sequential, osimertinib-only DTP control AUC in same experiment: 22375, DMSO control AUC in same experiment: 16794); 12500 with HCC4006 [10] (test compound dose 300 nM, dosing schedule: upfront, osimertinib-only DTP control AUC in same experiment: 24440, DMSO control AUC in same experiment: 16794); 5490 with HCC827 [11] (test compound dose 300 nM, dosing schedule: sequential, osimertinib-only DTP control AUC in same experiment: 8266, DMSO control AUC in same experiment: 27404); 9340 in the experiment with HCC827 [11] (test compound dose 300 nM, dosing schedule: upfront, osimertinib-only DTP control AUC in same experiment: 13929, DMSO control AUC in same experiment: 27404); 3590 in the experiment with II-18 [12] (test compound dose 300 nM, dosing schedule: sequential, osimertinib-only DTP control AUC in same experiment: 3520, DMSO control AUC in same experiment: 13556); 2040 in the experiment on II-18 [12] (test compound dose 300 nM, dosing schedule: upfront, osimertinib-only DTP control AUC in same experiment: 6532, DMSO control AUC in same experiment: 13556).
Regarding `Cc1cc(N2C[C@@H](C)N[C@@H](C)C2)ncc1-c1ccc(-c2nc3c(ccn3C)c(=O)[nH]2)cc1`, the “area under confluence curve” value in the experiment on H1975 [1] (1000 nM, DMSO control AUC in same experiment: 20657) turned out to be 19600; with HCC2279 [2] (1000 nM, DMSO control AUC in same experiment: 40085), 40800; in the experiment on HCC2935 [3] (1000 nM, DMSO control AUC in same experiment: 15413), 14600; in the experiment on HCC4006 [4] (1000 nM, DMSO control AUC in same experiment: 10921), 10500; in the experiment with HCC827 [5] (1000 nM, DMSO control AUC in same experiment: 48895) it was 48800; in the experiment on II-18 [6] (1000 nM, DMSO control AUC in same experiment: 7080), 6490.
As to `CCN1CCN(Cc2ccc(Nc3ncc(F)c(-c4cc(F)c5nc(C)n(C(C)C)c5c4)n3)nc2)CC1` [Abemaciclib] + C=CC(=O)Nc1cc(Nc2nccc(-c3cn(C)c4ccccc34)n2)c(OC)cc1N(C)CCN(C)C [osimertinib], the “area under confluence curve” value was 8980 in the experiment with H1975 [7] (test compound dose 100 nM, dosing schedule: sequential, osimertinib-only DTP control AUC in same experiment: 12533, DMSO control AUC in same experiment: 14522); 5060 in the experiment on H1975 [7] (test compound dose 100 nM, dosing schedule: upfront, osimertinib-only DTP control AUC in same experiment: 18969, DMSO control AUC in same experiment: 14522); 4410 in the experiment with HCC2279 [8] (test compound dose 100 nM, dosing schedule: sequential, osimertinib-only DTP control AUC in same experiment: 5698, DMSO control AUC in same experiment: 27284); 12700 in the experiment with HCC2279 [8] (test compound dose 100 nM, dosing schedule: upfront, osimertinib-only DTP control AUC in same experiment: 30623, DMSO control AUC in same experiment: 27284); 4760 in the experiment on HCC2935 [9] (test compound dose 100 nM, dosing schedule: sequential, osimertinib-only DTP control AUC in same experiment: 9121, DMSO control AUC in same experiment: 11459); 9300 in the experiment on HCC2935 [9] (test compound dose 100 nM, dosing schedule: upfront, osimertinib-only DTP control AUC in same experiment: 12748, DMSO control AUC in same experiment: 11459). The “area under confluence curve” value came to 8540 in the experiment on HCC4006 [10] (test compound dose 100 nM, dosing schedule: sequential, osimertinib-only DTP control AUC in same experiment: 14882, DMSO control AUC in same experiment: 10921); 4990 with HCC4006 [10] (test compound dose 100 nM, dosing schedule: upfront, osimertinib-only DTP control AUC in same experiment: 18913, DMSO control AUC in same experiment: 10921); 6450 in the experiment on HCC827 [11] (test compound dose 100 nM, dosing schedule: sequential, osimertinib-only DTP control AUC in same experiment: 18675, DMSO control AUC in same experiment: 48895); 7890 with HCC827 [11] (test compound dose 100 nM, dosing schedule: upfront, osimertinib-only DTP control AUC in same experiment: 25542, DMSO control AUC in same experiment: 48895); 1010 in the experiment on II-18 [12] (test compound dose 100 nM, dosing schedule: sequential, osimertinib-only DTP control AUC in same experiment: 3520, DMSO control AUC in same experiment: 13556); 2540 in the experiment with II-18 [12] (test compound dose 100 nM, dosing schedule: upfront, osimertinib-only DTP control AUC in same experiment: 6532, DMSO control AUC in same experiment: 13556).
For the compound `COc1nnc2ccc(N3CCC(c4ccc(OCCN5CCN(C)C(=O)[C@H]5C)cc4)CC3)nn12`, the “area under confluence curve” value with H1975 [1] (300 nM, DMSO control AUC in same experiment: 14522) is 6020; in the experiment with HCC2279 [2] (300 nM, DMSO control AUC in same experiment: 27284), 21500; with HCC2935 [3] (setting [13]) it was 13000; with HCC4006 [4] (30 nM, DMSO control AUC in same experiment: 10921), 6660; with HCC827 [5] (300 nM, DMSO control AUC in same experiment: 48895), 42000; in the experiment with II-18 [6] (30 nM, DMSO control AUC in same experiment: 18996), 14400.
